# Screening results (PubChem)
# PABP polyA inh = PABP-poly(A) binding inhibition; P11940; PABP-poly(A) RNA binding, fluorescence polarization; calls only at 35 µM; hit rate 1% among 290,000; AID 2014;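 further: calls also rest on retests at 20 µM and on dose response follow-up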
# Target sequence (P11940 whole entry, looked up): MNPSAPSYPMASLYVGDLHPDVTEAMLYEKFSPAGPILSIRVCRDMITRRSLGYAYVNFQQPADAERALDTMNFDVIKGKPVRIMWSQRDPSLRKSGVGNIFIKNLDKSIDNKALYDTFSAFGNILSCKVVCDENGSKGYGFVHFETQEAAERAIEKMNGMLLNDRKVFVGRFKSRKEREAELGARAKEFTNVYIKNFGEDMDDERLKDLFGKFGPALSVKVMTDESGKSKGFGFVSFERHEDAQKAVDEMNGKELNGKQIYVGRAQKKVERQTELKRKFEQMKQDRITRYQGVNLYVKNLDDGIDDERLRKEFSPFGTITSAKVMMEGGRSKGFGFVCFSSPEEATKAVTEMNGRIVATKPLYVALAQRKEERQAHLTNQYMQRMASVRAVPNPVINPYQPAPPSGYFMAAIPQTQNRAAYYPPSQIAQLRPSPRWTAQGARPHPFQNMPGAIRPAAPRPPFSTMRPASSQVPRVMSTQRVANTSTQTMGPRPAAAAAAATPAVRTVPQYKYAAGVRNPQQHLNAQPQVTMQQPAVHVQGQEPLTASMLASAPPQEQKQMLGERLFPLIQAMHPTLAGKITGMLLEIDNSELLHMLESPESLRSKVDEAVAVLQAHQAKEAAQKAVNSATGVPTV
# eIF4H inh = inhibitors of RNA binding by human eIF4H; Q15056; eIF4H fluorescence polarization binding assay; inhibition, % at 35 µM; hit rate 0.94% among 290,000; AID 2012;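 further: calls also rest on retests at 20 µM and on dose response follow-up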
# APOBEC3G inh = blocks human APOBEC3G single-stranded DNA deamination | Q9HC16 | recombinant A3G, ssDNA deamination FAM/TAMRA fluorescence | inhibition, % at 20 µM | hit rate 0.28% among 330,000;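 active means inhibition of at least 40% at 20 µM, with no more than 30% in the related APOBEC3A deaminase screen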;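 further: plate controls were DMSO wells with A3G for no effect and wells lacking A3G enzyme for full effect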
# MLLE-PAM2 inh = blocks PAM2 peptide binding to the PABP1 MLLE domain; GST-MLLE / FITC-PAM2 fluorescence polarization; inhibition, % at 20 µM; hit rate 0.36% among 360,000; in the data active means inhibition above about 35%, passing the limit was not always enough;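 further: plate controls were DMSO wells with GST-MLLE for no effect and wells lacking GST-MLLE protein for full effect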
# APOBEC3A inh = blocks human APOBEC3A ssDNA deamination; hit rate 0.41% among 330,000; AID 493011; recombinant A3A, FAM/TAMRA ssDNA deamination fluorescence; inhibition, % at 20 µM;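 active means at least 40% inhibition at 20 µM here, with at most 30% in a related deaminase screen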;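 further: plate controls were A3A with DMSO for no effect and wells lacking A3A enzyme for full effect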
# PHOSPHO1 block = blocks human PHOSPHO1 phosphatase activity | Q8TCT1 | inhibition, % at 13.3 µM | recombinant PHOSPHO1, absorbance phosphatase assay | hit rate 1.1% among 290,000 | AID 1565; in the data active means inhibition above about 60%
# A3A conf = confirmation of human APOBEC3A DNA deaminase inhibitors. shares compounds with APOBEC3A inh. inhibition, % at 20 µM. recombinant A3A, ssDNA deaminase UDG fluorescence assay. AID 493151. hit rate 63% among 1,400;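 active means inhibition reaching a set limit, 80% of the first screen's cutoff, at 20 µM in any replicate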;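 further: plate controls were DMSO wells with A3A for no effect and wells lacking A3A enzyme for full effect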
# UDG ctr A3A = counter-screen for APOBEC3A inhibitors: UDG; UDG counterscreen, FAM/TAMRA uracil oligo fluorescence; shares compounds with APOBEC3A inh; inhibition, % at 20 µM; 1,000 tested, under 10 active; AID 504714
# * = called active by the depositor; i = inactive; ? = inconclusive; . = no result shown; + = active, no number. Sampled rows, rich in hits. Any-hit rate of the full collection: about 2.6%. Unless noted, how the calls were made is not given here.
SMILES,PABP polyA inh,eIF4H inh,APOBEC3G inh,MLLE-PAM2 inh,APOBEC3A inh,PHOSPHO1 block,A3A conf,UDG ctr A3A
O=c1c(-c2ccccc2)nnc2sc(COc3ccc(Br)cc3)nn12,i,-1.4,-5.4,-7.0,-5.1,18.7,.,.
O=C1CCCCC1C(O)(C(=O)c1ccccc1)c1ccccc1 (stereo not given),.,.,.,6.6,.,.,.,.
CC1(C#CC[N+]2(C)CCCCC2)CCC2C(O1)c1ccccc1OC2(C)C (stereo not given),i,0.3,21.3,-119.3,74.7*,-4.6,60.8*,1.4
CCOC(=O)C1=C(N)n2c(s/c(=C\c3ccco3)c2=O)=C(C(=O)OC(C)C)C1c1ccco1 (stereo not given),i,?,-4.1,-8.6,1.3,-7.3,.,.
CCCCN1C(=O)C(C#N)CC2=C1CC(C)(C)CC2=O (stereo not given),.,.,.,9.5,.,.,.,.
O=C(Nc1nc2ccc(F)cc2s1)C1CCN(S(=O)(=O)c2cc([N+](=O)[O-])ccc2Cl)CC1,i,22.1,0.2,-13.4,29.1,-4.0,.,.
Cc1cc([N+](=O)[O-])nn1CCCC(=O)NC1CCCCC1,i,4.5,-4.5,5.0,0.3,16.5,.,.
COc1ccc2c(c1)sc(=N)n2C,i,-13.6,14.8,-68.0,43.8*,-16.4,29.0,.
COc1cccc(OCCn2cc(C(C)=O)c3ccccc32)c1,i,-2.7,7.2,-60.2,47.7*,-124.9,14.1,.
C/C(=N\NC(=O)Cc1csc(N2CCOCC2)n1)c1ccccc1,i,4.2,-4.7,13.1,0.4,12.1,.,.
CCc1ccc(/C=C/c2c[nH]c3ccccc23)[n+](CC)c1,i,-1.5,20.0,-173.2,64.5*,0.3,68.7*,0.0
CNc1cccc(-c2ccc(N3CCN(C)CC3)nc2)n1,.,.,.,4.9,.,.,.,.
O=C(/C=C/c1ccco1)Nc1scc(-c2ccccc2)c1C(=O)O,+,79.4*,19.1,1.1,59.3*,-8.1,68.8*,-0.2
Cc1c(Cl)c(-c2n[nH]c(=S)n2CC(C)C)nn1C,i,-1.7,27.9,-0.3,4.5,11.9,.,.
O=C(CSc1nccc(=O)[nH]1)NCc1ccco1,?,?,17.6,12.9,48.8*,24.4,35.0*,-0.2
O=C(CCN1C(=O)C2CCCCC2C1=O)Nc1ccc(Br)cc1F (stereo not given),.,.,-2.1,-9.0,3.2,.,.,.
C[n+]1ccccc1/C=C/c1ccc([N+](=O)[O-])cc1,i,-1.3,23.2,-102.6,57.0*,-2.6,62.2*,.
CCn1c(=O)n(CC)c2cc(NC(=O)C(C)c3ccccc3)c(Br)cc21 (stereo not given),.,.,24.2,-58.7,54.5*,-57.6,26.1,.
CC[n+]1ccc2cc(OC)c(OC)cc2c1Cc1ccc(OC)c(OC)c1,+,6.4,9.4,-13.4,69.5*,2.3,43.4*,.
O=C1OC(O)c2cccc3cccc1c23 (stereo not given),.,.,.,-2.9,.,.,.,.
COC(=O)C1=C(C)N(Cc2ccccc2)C(=NCC(C)C)N[C@H]1c1ccccc1,+,94.4,14.1,.,63.7*,-46.8,58.3*,-1.8
COc1cccc(N2CCN(CC(=O)NC(=O)NCc3ccco3)CC2)c1,+,88.3,24.6,-16.0,46.9*,-10.1,26.5*,-4.0
COc1ccc(C2C(C#N)=C(N)Oc3cc(C)n(Cc4ccco4)c(=O)c32)cc1 (stereo not given),i,41.0,5.2,-47.5,9.7,21.5,.,.
COc1ccc(C2C(C(C)=O)=C(C)N=c3s/c(=C\c4ccc5c(c4)OCO5)c(=O)n32)c(OC)c1 (stereo not given),.,.,3.6,-136.0,50.1*,.,9.0,.
COc1ccc2sc(SCCCS(=O)(=O)O)[n+](CCCS(=O)(=O)[O-])c2c1,i,3.2,13.9,34.2,-1.7,-18.4,.,.
SMILES,PABP polyA inh,eIF4H inh,APOBEC3G inh,MLLE-PAM2 inh,APOBEC3A inh,PHOSPHO1 block,A3A conf,UDG ctr A3A
CCCCC(=O)N(C)c1c(C)nc2ccc(C(=O)Nc3cccc(NS(C)(=O)=O)c3)cn12,.,.,.,-2.8,.,.,.,.
COc1cc(OC)c(C(=O)N(CCc2ccccc2)Cc2ccccc2)cc1OC,i,-11.6,-2.1,-5.2,64.9*,57.6,0.0,-2.1
CC(=O)OCCCCCCCCCCC[N+]1(C)CCCCC1,+,3.2,20.3,-129.2,79.4*,1.2,72.6*,1.6
CCOC(=O)c1sc(NC(=O)CCC(=O)O)nc1C,i,11.0,-5.8,-1.8,-1.3,-0.8,.,.
COC(=O)CCCCCCCCCC[N+]1(C)CCCCC1,i,-6.3,22.3,-134.0,43.6*,-23.9,85.4*,1.6
C=CCOC(=O)C1=C(C)NC(SCC(=O)Nc2nccs2)=C(C#N)C1c1ccc(Cl)cc1 (stereo not given),i,-6.8,-0.7,-21.5,3.0,66.7*,.,.
CCOC(=O)c1ccc(NC(=O)CSc2nc(C)cc(=O)[nH]2)cc1,+,81.1*,15.0,-7.0,45.8*,18.2,66.3*,4.4
CCOc1ccc(CCNS(=O)(=O)c2cc3c(cc2C)NC(=O)CO3)cc1OCC,i,-14.8,-4.1,-1.7,-4.3,-134.9,.,.
C[n+]1ccccc1/C=C/c1ccc(F)c(F)c1,.,.,16.8,-124.7,52.7*,-13.0,55.1*,.
CCCCn1c(N)c(N(CCC(C)C)C(=O)C2CC(=O)N(c3cccc(SC)c3)C2)c(=O)[nH]c1=O (stereo not given),.,.,9.3,-117.4,45.2*,.,0.1,.
Cc1ccc2nc(NC(=O)C3CCN(S(=O)(=O)c4cc([N+](=O)[O-])ccc4Cl)CC3)sc2c1,i,45.9,14.0,-5.0,42.2*,17.2,25.4,.
COc1ccc2oc(C(=O)OCC(=O)Nc3ccc(C)c(S(=O)(=O)N4CCOCC4)c3)c(C)c2c1,.,.,.,8.1,.,.,.,.
C=CCOC(=O)C1=C(C)NC(SC)=C(C#N)C1c1cccs1 (stereo not given),i,2.8,-2.5,8.0,-2.1,25.4,.,.
Cc1c(C(=O)OC(C)C(C)C[N+](C)(C)C)oc2ccccc12 (stereo not given),i,5.8,23.9,-126.3,82.6*,86.8*,81.5*,-2.6
COc1ccc(CSCC(=O)N/N=C/c2ccc(OCC(=O)N3CCCCC3)cc2)cc1,i,7.1,21.8,-115.2,52.5*,-38.4,52.5*,-2.3
COc1cccc(C(C)=C2SC(=S)NC2=O)c1,.,.,.,32.7,.,.,.,.
CCCCNC(=O)C1(C)CCN1C(=O)Cc1cccc2ccccc12 (stereo not given),.,.,.,-5.8,.,.,.,.
O=P(c1ccccc1)(c1ccccc1)c1nc(-c2ccccc2)oc1NCc1ccccc1,i,0.4,-15.8,-1.0,-1.6,44.0,.,.
